Each structure is given as a SMILES string. This is part of a sample that, as a whole, favours compounds with a hit. Of some 83,000 tested, about 20% had one in any assay.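 Method: cells in 96-well plates; compound added at one concentration; 48 h incubation; percent growth measured; values under 10 scored active.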 Values without a mark were called inactive. The source made the active and inactive calls.

Results on eight molecules are retold here after PubChem BioAssay (NCI).

Some test systems named below: NCI-H322M lung; HOP-62 NSCLC; NCI-H460 lung; HOP-92 NSCLC; NCI-H522 lung; A549/ATCC NSCLC; 786-0 renal; DU-145 prostate; K-562 leukemia; MALME-3M melanoma; MDA-MB-231 breast; RXF 393 renal; SF-268 CNS; SF-295 CNS; SF-539 CNS; UACC-257 melanoma; M14 melanoma; HCT-15 colon; COLO 205 colon.
Holding throughout (assay): NCI-60 one-dose screen, 48 h (100 = growth as untreated, 0 = no growth, -100 = all killed)
What all share (details): 10 µM unless noted

As to `Clc1ccc2c(NCCCn3ccnc3)c3oc4ccc(Cl)cc4c3nc2c1`, the growth in the test with NCI-H322M lung is 71%; in the test on HOP-62 NSCLC, 66.6%; in the test with NCI-H460 lung, 11.1%; in the test with HOP-92 NSCLC, 57.4%; in the test on NCI-H522 lung, 82.9%; in the test with A549/ATCC NSCLC, 89.2%. For the same molecule, the growth in the test on 786-0 renal was 41.6%; with DU-145 prostate, 92%; in the test with K-562 leukemia it was 66.2%; in the test with MALME-3M melanoma, 96.5%; in the test on MDA-MB-231 breast, 58.8%; in the test on RXF 393 renal, 55.4%. In addition, the growth in the test on SF-268 CNS is 91.1%; with SF-295 CNS, 86.4%; in the test on SF-539 CNS it was 84%; with UACC-257 melanoma, 97.9%; in the test on M14 melanoma, 105%; with HCT-15 colon, 51.9%.
For the molecule `Fc1ccc(-c2cc3nc(C(Cl)Cl)nc(-c4ccccc4)n3n2)cc1`, the growth was -33.9% (active) with NCI-H322M lung; -36.9% (active) with HOP-62 NSCLC; -69.1% (active) in the test with NCI-H460 lung; -27.7% (active) with HOP-92 NSCLC; -45.6% (active) with A549/ATCC NSCLC; 5.34% (active) in the test with 786-0 renal. The growth is -72.5% (active) in the test with COLO 205 colon; -33.8% (active) in the test on DU-145 prostate; 19.2% in the test on K-562 leukemia; 47.2% in the test on MALME-3M melanoma; -10.2% (active) in the test on MDA-MB-231 breast; -62.9% (active) in the test on RXF 393 renal. Moreover, the growth in the test with SF-268 CNS is 10.2%; in the test with SF-295 CNS, 2.73% (active); in the test on SF-539 CNS, -10.6% (active); with UACC-257 melanoma, -2.11% (active); in the test on M14 melanoma it was 26.9%; in the test with HCT-15 colon it was 7.35% (active).
In the case of `O=C(CCN1C(=O)/C(=C/c2ccccc2)SC1=S)N1CCOCC1`, the growth is 87.2% in the test on NCI-H322M lung; 114% with HOP-62 NSCLC; 99.3% in the test on NCI-H460 lung; 94.6% with HOP-92 NSCLC; 58.3% in the test with NCI-H522 lung; 101% with A549/ATCC NSCLC. Also, the growth with 786-0 renal was 82.6%; in the test with COLO 205 colon, 119%; in the test with DU-145 prostate it was 77.3%; in the test with K-562 leukemia it was 43.1%; with MALME-3M melanoma it was 72.9%; in the test with MDA-MB-231 breast, 75.9%. Moreover, the growth in the test on RXF 393 renal is 77.1%; in the test on SF-268 CNS it was 97.7%; with SF-295 CNS, 98.1%; in the test with SF-539 CNS, 91.8%; in the test with UACC-257 melanoma it was 91.4%; with M14 melanoma, 76.8%. The growth with HCT-15 colon is 53.7%.
Regarding `NC(=O)c1c(NC(=O)c2ccc(C3CCCCC3)cc2)sc2c1CCC(=O)C2`, the growth is 97.8% in the test with NCI-H322M lung; 56.4% with HOP-62 NSCLC; 15.8% with NCI-H460 lung; -15.4% (active) with HOP-92 NSCLC; -2.16% (active) in the test on NCI-H522 lung; 10.8% in the test with A549/ATCC NSCLC. Also, the growth in the test with 786-0 renal is 26.3%; with COLO 205 colon it was -36.1% (active); with DU-145 prostate, 49.2%; with K-562 leukemia, 3.87% (active); in the test with MALME-3M melanoma, 13.2%; with MDA-MB-231 breast, 15.6%. Also, the growth with RXF 393 renal is -2.51% (active); in the test on SF-268 CNS, 33.1%; in the test on SF-295 CNS, 18.9%; with SF-539 CNS it was 14.9%; with UACC-257 melanoma, 12.2%; with M14 melanoma, 18%. Also, the growth in the test on HCT-15 colon is 4.53% (active).
Take `COc1ccc(-c2nc3ccc(-c4nnc(SCC(=O)Nc5ccc(C(=O)/C=C/c6ccc(Cl)cc6)cc5)o4)cc3[nH]2)cc1OC`: the growth is 95.8% with NCI-H322M lung; 103% in the test with HOP-62 NSCLC; 103% in the test with NCI-H460 lung; 105% with HOP-92 NSCLC; 98.4% with NCI-H522 lung; 103% in the test on A549/ATCC NSCLC. For the same molecule, the growth is 103% in the test with 786-0 renal; 116% in the test with COLO 205 colon; 109% in the test with DU-145 prostate; 92.7% in the test with K-562 leukemia; 95.1% with MALME-3M melanoma; 95.2% with MDA-MB-231 breast. Further, the growth was 106% with RXF 393 renal; 106% in the test with SF-268 CNS; 98% with SF-295 CNS; 83.8% in the test on SF-539 CNS; 112% in the test on UACC-257 melanoma; 108% in the test on M14 melanoma. Further, the growth in the test on HCT-15 colon is 97.1%.
In the case of `N[C@@H](Cc1cn(-c2ccnc3ccccc23)nn1)C(=O)O`, the growth in the test on HOP-62 NSCLC was 95.1%; with NCI-H460 lung, 112%; with HOP-92 NSCLC, 101%; with NCI-H522 lung, 101%; in the test with A549/ATCC NSCLC, 101%; with 786-0 renal, 104%. For the same molecule, the growth in the test on COLO 205 colon was 112%; in the test with DU-145 prostate, 110%; in the test with K-562 leukemia it was 107%; in the test on MALME-3M melanoma, 95.5%; in the test with MDA-MB-231 breast, 97.5%; in the test on RXF 393 renal it was 121%. The growth is 103% with SF-268 CNS; 104% with SF-295 CNS; 93% in the test with SF-539 CNS; 106% in the test on UACC-257 melanoma; 108% with M14 melanoma; 114% in the test with HCT-15 colon.
On to `Cc1ccccc1NC(=O)/C=C/c1ccc(OCCOc2ccc3c(C)cc(=O)oc3c2)cc1`, for which the growth in the test with NCI-H322M lung was 92.2%; in the test with HOP-62 NSCLC, 110%; with NCI-H460 lung it was 91.8%; in the test on HOP-92 NSCLC it was 93.1%; in the test with NCI-H522 lung it was 85.1%; in the test on A549/ATCC NSCLC, 95.7%. The growth in the test on 786-0 renal was 110%; with COLO 205 colon, 103%; with DU-145 prostate, 100%; in the test with K-562 leukemia it was 88.8%; with MALME-3M melanoma, 89.7%; with MDA-MB-231 breast, 91.8%. Further, the growth was 95.3% in the test on RXF 393 renal; 89.2% in the test on SF-268 CNS; 104% in the test with SF-295 CNS; 50.8% in the test with SF-539 CNS; 101% with UACC-257 melanoma; 98.2% with M14 melanoma. The growth with HCT-15 colon is 74.7%.
In the case of `COc1cc2cc(Oc3ccc(NC(=O)c4cccc(C(F)(F)F)c4)cc3)c(C)nc2cc1OCCN1CCCCC1`, the growth in the test with NCI-H322M lung was 69.2%; in the test on HOP-62 NSCLC it was 98.1%; with NCI-H460 lung, -69.4% (active); in the test on HOP-92 NSCLC it was 43.7%; in the test on A549/ATCC NSCLC, 19.2%; in the test on 786-0 renal it was 55.4%. Moreover, the growth in the test with COLO 205 colon is -94.8% (active); in the test with DU-145 prostate it was 59.4%; in the test on K-562 leukemia, -48.2% (active); in the test with MALME-3M melanoma, -86.1% (active); in the test on MDA-MB-231 breast it was -100% (active); in the test with RXF 393 renal it was -16% (active). The growth with SF-268 CNS was 81.5%; in the test on SF-295 CNS it was 7.09% (active); with SF-539 CNS, -68.8% (active); in the test on UACC-257 melanoma, -87.3% (active); with M14 melanoma it was -86.7% (active); in the test with HCT-15 colon, -88.8% (active).
